Results as given in PubChem BioAssay AID1159580 (chemical genetic matrix, 2015).
In all, about 5,500 compounds went through this assay and about 2,000 (36%) were called active. Another 18% or so got no clear call; they are omitted. Rule as the data show it: active = normalized growth mostly below about 0.91 (no sharp cut-off); inconclusive = no clear call, values can overlap the other calls; inactive = mostly above about 0.92. The list shows a part of the results.

Assay: chemical genetic growth profiling, strain panel (AID 1159580);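 also: tested at 20 µM; growth read once vehicle control cultures reached saturation at 30 °C; 1 = growth at the plate median or of vehicle wells; lower values mean less growth of the strain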
Conditions: S. cerevisiae deletion strains, growth OD
[1] = locus YAL021C, strain ccr4, stronger effect = lower value
[2] = locus YAL026C, strain drs2, stronger effect = lower value
[3] = locus YAL030W, strain snc1, stronger effect = lower value
[4] = locus YBL061C, strain skt5, stronger effect = lower value
[5] = locus YBR009C, strain hhf1, stronger effect = lower value
[6] = locus YBR023C, strain chs3, stronger effect = lower value
[7] = locus YBR171W, strain sec66, stronger effect = lower value
[8] = locus YBR231C, strain swc5, stronger effect = lower value
[9] = locus YBR279W, strain paf1, stronger effect = lower value
[10] = locus YCL011C, strain gbp2, stronger effect = lower value
[11] = locus YCL016C, strain dcc1, stronger effect = lower value
[12] = locus YCL061C, strain MRC1, stronger effect = lower value
[13] = locus YCL069W, strain vba3, stronger effect = lower value
[14] = locus YCR088W, strain abp1, stronger effect = lower value
[15] = locus YDL005C, strain med2, stronger effect = lower value
[16] = locus YDL040C, strain nat1, stronger effect = lower value
[17] = locus YDR001C, strain nth1, stronger effect = lower value
[18] = locus YDR069C, strain doa4, stronger effect = lower value
[19] = locus YDR137W, strain rgp1, stronger effect = lower value
[20] = locus YDR159W, strain sac3, stronger effect = lower value
[21] = locus YDR297W, strain sur2, stronger effect = lower value
[22] = locus YDR334W, strain swr1, stronger effect = lower value
[23] = locus YDR335W, strain msn5, stronger effect = lower value
[24] = locus YDR392W, strain spt3, stronger effect = lower value
[25] = locus YEL003W, strain gim4, stronger effect = lower value
[26] = locus YEL037C, strain rad23, stronger effect = lower value
[27] = locus YEL061C, strain CIN8 (second series), stronger effect = lower value
[28] = locus YER015W, strain faa2, stronger effect = lower value
[29] = locus YER016W, strain bim1, stronger effect = lower value
[30] = locus YER111C, strain swi4, stronger effect = lower value
[31] = locus YER155C, strain BEM2 (second series), stronger effect = lower value
[32] = locus YFR010W, strain ubp6, stronger effect = lower value
[33] = locus YGL167C, strain pmr1, stronger effect = lower value
[34] = locus YGL173C, strain kem1, stronger effect = lower value
[35] = locus YGL227W, strain vid30, stronger effect = lower value
[36] = locus YGL240W, strain doc1, stronger effect = lower value
[37] = locus YGL253W, strain hxk2, stronger effect = lower value
[38] = locus YHR013C, strain ard1, stronger effect = lower value
[39] = locus YHR027C, strain rpn1, stronger effect = lower value
[40] = locus YHR142W, strain chs7, stronger effect = lower value
[41] = locus YJL092W, strain hpr5, stronger effect = lower value
[42] = locus YJL095W, strain BCK1 (second series), stronger effect = lower value
[43] = locus YJL115W, strain asf1, stronger effect = lower value
[44] = locus YJL129C, strain trk1, stronger effect = lower value
[45] = locus YJL154C, strain vps35, stronger effect = lower value
[46] = locus YJL164C, strain tpk1, stronger effect = lower value
[47] = locus YJL166W, strain qcr8, stronger effect = lower value
[48] = locus YJL187C, strain SWE1, stronger effect = lower value
[49] = locus YKL160W, strain elf1, stronger effect = lower value
[50] = locus YKR026C, strain gcn3, stronger effect = lower value
[51] = locus YKR091W, strain srl3, stronger effect = lower value
[52] = locus YLL001W, strain dnm1, stronger effect = lower value
[53] = locus YLL026W, stronger effect = lower value
[54] = locus YLL041C, strain sdh2, stronger effect = lower value
[55] = locus YLR027C, strain aat2, stronger effect = lower value
[56] = locus YLR221C, strain rsa3, stronger effect = lower value
[57] = locus YLR258W, strain gsy2, stronger effect = lower value
[58] = locus YLR262C, strain YPT6 (second series), stronger effect = lower value
[59] = locus YLR320W, strain mms22, stronger effect = lower value
[60] = locus YLR342W, strain FKS1, stronger effect = lower value
[61] = locus YLR357W, strain rsc2, stronger effect = lower value
[62] = locus YLR370C, strain arc18, stronger effect = lower value
[63] = locus YLR384C, strain iki3, stronger effect = lower value
[64] = locus YML120C, strain ndi1, stronger effect = lower value
[65] = locus YMR058W, strain fet3, stronger effect = lower value
[66] = locus YMR125W, strain sto1, stronger effect = lower value
[67] = locus YMR129W, stronger effect = lower value
[68] = locus YMR205C, strain PFK2, stronger effect = lower value
[69] = locus YMR231W, strain pep5, stronger effect = lower value
[70] = locus YNL071W, strain lat1, stronger effect = lower value
[71] = locus YNL209W, strain ssb2, stronger effect = lower value
[72] = locus YNL248C, strain rpa49, stronger effect = lower value
[73] = locus YNL322C, strain KRE1 (second series), stronger effect = lower value
[74] = locus YNR049C, strain mso1, stronger effect = lower value
[75] = locus YOR001W, strain rrp6, stronger effect = lower value
[76] = locus YOR070C, strain gyp1, stronger effect = lower value
[77] = locus YOR080W, strain dia2, stronger effect = lower value
[78] = locus YOR083W, strain WHI5, stronger effect = lower value
[79] = locus YOR106W, strain vam3, stronger effect = lower value
[80] = locus YOR265W, strain rbl2, stronger effect = lower value
[81] = locus YOR270C, strain vph1, stronger effect = lower value
[82] = locus YOR290C, strain snf2, stronger effect = lower value
[83] = locus YPL051W, strain arl3, stronger effect = lower value
[84] = locus YPL078C, strain atp4, stronger effect = lower value
[85] = locus YPL106C, strain sse1, stronger effect = lower value
[86] = locus YPL240C, strain hsp82, stronger effect = lower value

Measured: normalized growth

COc1ccc(C=CC(=O)c2ccc(O)cc2O)cc1OC
inactive: [1] 0.908 | [3] 0.964 | [7] 0.965 | [10] 0.934 | [11] 0.936 | [12] 0.976 | [13] 0.975 | [14] 0.982 | [15] 0.983 | [16] 0.984 | [17] 0.971 | [18] 0.953 | [20] 0.893 | [21] 0.968 | [22] 0.974 | [23] 0.973 | [25] 0.936 | [26] 0.983 | [27] 0.977 | [28] 0.965 | [29] 0.979 | [30] 0.994 | [32] 0.96 | [33] 0.961 | [34] 0.972 | [35] 0.987 | [36] 0.893 | [39] 0.982 | [41] 0.972 | [43] 0.989 | [45] 0.998 | [48] 0.929 | [50] 0.976 | [51] 0.989 | [52] 0.935 | [54] 0.978 | [60] 0.96 | [61] 0.992 | [62] 0.929 | [63] 0.995 | [65] 0.908 | [66] 0.933 | [67] 0.98 | [69] 0.996 | [71] 0.958 | [72] 0.935 | [73] 0.996 | [74] 0.974 | [77] 0.991 | [80] 0.969 | [85] 0.881 | [86] 0.973
active: [2] 0.876 | [4] 0.811 | [5] 0.867 | [6] 0.797 | [8] 0.86 | [9] 0.879 | [19] 0.59 | locus YDR195W, strain ref2 1.16 [resistant] | [24] 0.361 | [31] 0.696 | [37] 0.862 | [38] 0.842 | [40] 0.645 | [42] 0.863 | [44] 0.818 | [46] 0.859 | [47] 0.83 | [49] 0.83 | [53] 0.914 | [55] 0.886 | [56] 0.855 | [57] 0.914 | [58] 0.65 | [59] 0.732 | [64] 0.833 | [68] 0.759 | [70] 0.666 | [75] 0.87 | [76] 0.883 | [78] 0.835 | [79] 0.814 | [81] 0.653 | [82] 0.767 | [83] 0.768 | [84] 0.828

COc1ccc(/C=C/C(=O)Nc2ccccc2C(=O)O)cc1OC
inactive: locus YAL013W, strain DEP1, stronger effect = lower value 1.03 | locus YAL040C, strain CLN3, stronger effect = lower value 0.97 | locus YCL061C, strain MRC1 (second series), stronger effect = lower value 0.99 | locus YDR150W, strain NUM1, stronger effect = lower value 0.994 | locus YDR363W, strain ESC2, stronger effect = lower value 1.01 | locus YER002W, strain NOP16, stronger effect = lower value 0.985 | locus YMR263W, strain SAP30, stronger effect = lower value 0.996 | locus YMR307W, strain GAS1, stronger effect = lower value 1.01 | locus YNL175C, strain NOP13, stronger effect = lower value 0.979 | locus YNL197C, strain WHI3, stronger effect = lower value 0.964 | locus YNL224C, strain SQS1, stronger effect = lower value 0.999 | locus YNL322C, strain KRE1, stronger effect = lower value 1.02 | locus YOR083W, strain WHI5 (second series), stronger effect = lower value 0.964 | locus YPL055C, strain LGE1, stronger effect = lower value 1.05 | locus YPL241C, strain CIN2, stronger effect = lower value 0.991

COc1ccc(/C=C/C(=O)c2cc(O)ccc2O)cc1
active: [1] 0.81 | [2] 0.224 | [3] 0.31 | [4] 0.38 | [5] 0.15 | [6] 0.314 | [7] 0.521 | [8] 0.324 | [9] 0.242 | [10] 0.15 | [11] 0.227 | [12] 0.167 | [13] 0.13 | [14] 0.263 | [15] 0.424 | [16] 0.646 | [17] 0.344 | [18] 0.844 | [19] 0.285 | [20] 0.268 | locus YDR195W, strain ref2 0.482 | [21] 0.362 | [22] 0.172 | [23] 0.238 | [24] 0.0876 | [25] 0.133 | [26] 0.617 | [27] 0.0921 | [28] 0.429 | [29] 0.426 | [30] 0.0945 | [31] 0.106 | [32] 0.685 | [33] 0.894 | [34] 0.516 | [35] 0.103 | [36] 0.48 | [37] 0.172 | [38] 0.421 | [39] 0.661 | locus YHR030C, strain SLT2, stronger effect = lower value 0.432 | locus YHR079C, strain IRE1, stronger effect = lower value 0.456 | [40] 0.101 | [41] 0.272 | [42] 0.0826 | locus YJL095W, strain BCK1, stronger effect = lower value 0.427 | [43] 0.416 | [44] 0.373 | [45] 0.613 | [46] 0.152 | [47] 0.141 | [48] 0.269 | locus YJR066W, strain TOR1, stronger effect = lower value 0.465 | [49] 0.136 | [50] 0.449 | [51] 0.593 | [52] 0.338 | [53] 0.226 | [54] 0.379 | [55] 0.267 | locus YLR113W, strain HOG1, stronger effect = lower value 0.396 | [56] 0.113 | [57] 0.333 | [58] 0.289 | [59] 0.123 | [60] 0.248 | [61] 0.717 | [62] 0.72 | [63] 0.605 | [64] 0.221 | [65] 0.152 | [66] 0.156 | [67] 0.546 | [68] 0.178 | [69] 0.522 | [70] 0.0772 | locus YNL183C, strain NPR1, stronger effect = lower value 0.475 | [71] 0.606 | [72] 0.319 | [73] 0.462 | [74] 0.594 | [75] 0.349 | [76] 0.309 | [77] 0.71 | [78] 0.38 | [79] 0.391 | locus YOR231W, strain MKK1, stronger effect = lower value 0.464 | [80] 0.425 | [81] 0.191 | [82] 0.145 | [83] 0.29 | [84] 0.166 | [85] 0.483 | [86] 0.275 | locus YPL256C, strain CLN2, stronger effect = lower value 0.551
